Screening results deposited in PubChem BioAssay by Buhrlage Lab, Dana-Farber Cancer Institute and Novartis Institutes for BioMedical Research (Cambridge, Mass).
Only some compounds are listed: those with a hit (about 14% of all), similar ones and a draw of the others.
USP8 inh: blocks human USP8 ubiquitin-rhodamine cleavage; P40818; purified USP8, Ub-rhodamine cleavage fluorescence, 30 min; inhibition, % at 20 µM; hit rate 4.2% among 47,000
USP28 block: human USP28 deubiquitinase inhibition. purified USP28, Ub-rhodamine cleavage fluorescence, 30 min. inhibition, % at 25 µM. hit rate 3% among 47,000
USP10 block: blocks human USP10 ubiquitin-rhodamine cleavage; Q14694; purified USP10, Ub-rhodamine fluorescence, 60 min; inhibition, % at 20 µM; hit rate 1.1% among 47,000; AID 1645856
Target sequence (Q14694 whole entry, looked up): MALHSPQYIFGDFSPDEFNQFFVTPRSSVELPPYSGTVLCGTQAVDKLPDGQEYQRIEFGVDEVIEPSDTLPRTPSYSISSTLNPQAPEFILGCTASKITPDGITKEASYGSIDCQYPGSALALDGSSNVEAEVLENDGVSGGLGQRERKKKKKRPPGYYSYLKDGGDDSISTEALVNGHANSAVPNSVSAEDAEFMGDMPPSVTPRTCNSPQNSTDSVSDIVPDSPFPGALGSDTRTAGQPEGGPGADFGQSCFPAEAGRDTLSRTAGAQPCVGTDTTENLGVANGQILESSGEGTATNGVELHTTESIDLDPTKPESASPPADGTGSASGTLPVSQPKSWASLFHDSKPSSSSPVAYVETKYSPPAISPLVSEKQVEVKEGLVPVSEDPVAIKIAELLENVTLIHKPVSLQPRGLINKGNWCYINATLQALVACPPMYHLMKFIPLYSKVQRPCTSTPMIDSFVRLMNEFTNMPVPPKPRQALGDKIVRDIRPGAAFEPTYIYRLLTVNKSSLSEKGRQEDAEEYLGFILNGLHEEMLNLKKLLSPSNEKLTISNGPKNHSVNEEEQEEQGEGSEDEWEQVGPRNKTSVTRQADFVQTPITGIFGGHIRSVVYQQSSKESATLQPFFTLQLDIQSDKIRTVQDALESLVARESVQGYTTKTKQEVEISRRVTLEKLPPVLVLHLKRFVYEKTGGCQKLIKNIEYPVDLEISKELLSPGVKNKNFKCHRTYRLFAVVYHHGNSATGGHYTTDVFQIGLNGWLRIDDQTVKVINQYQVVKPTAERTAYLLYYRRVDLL
USP30 block: blocks human USP30 ubiquitin-rhodamine cleavage | hit rate 5.3% among 47,000 | purified USP30, Ub-rhodamine cleavage fluorescence | inhibition, % at 25 µM | Q70CQ3
USP17 block: blocks human USP17 ubiquitin-rhodamine cleavage. A8MUK1. purified USP17, Ub-rhodamine cleavage fluorescence, 3 h. inhibition, % at 50 µM. hit rate 6.5% among 47,000. AID 1645855
Numbers without * were called inactive; i = inactive; / = no result given. Cut-off read from the data, not from the text of the source: active = inhibition above about 30%; inactive = the rest.

SMILES	USP8 inh	USP28 block	USP10 block	USP30 block	USP17 block
COc1cccc(Cn2nc3n(C(C)C)c(=O)c4ccc(C(=O)NCC(C)C)cc4n3c2=O)c1	0	15	1	23	33*
COc1ccc(C(=O)Nc2cc(F)c3[nH]c(=O)ccc3c2)cc1	-3	29	0	35*	39*
CCCCCCCCCCCCCCCc1cc(O)cc(O)c1	5	-17	30*	2	30*
O=C(NCc1ccc(F)cc1)NC1CCN(c2ccccc2)C1=O (configuration not stated)	-3	0	3	1	-2
COc1ccc(N2CCN(C(=O)CCc3c(C)c4ccc(OC)cc4oc3=O)CC2)cc1	-138	-14	-1	5	-22
CCN1CCCC1CNC(=O)c1nnc(-c2ccc(S(=O)(=O)N3CCOCC3)cc2)o1 (configuration not stated)	21	3	1	20	8
O=C(Cn1c(=O)n(-c2ccccc2)c2ncccc21)NCc1cccc(F)c1	-3	-10	-12	-41	-5
COc1ccc(OC)c(NC(=O)Cn2cc(S(=O)(=O)Cc3ccccc3)c3ccccc32)c1	-19	-2	1	-1	14
COc1ccc(NC(=O)CC(c2ccc(F)cc2)N2Cc3ccccc3C2=O)cc1OC (configuration not stated)	17	8	-1	10	6
O=C(NCc1ccccc1)c1ccc(-c2ccc(N3CCCC3)nn2)cc1	-2	-2	-3	-29	66*
CC(C)NS(=O)(=O)c1ccc(OCC(=O)N2CCC(Cc3ccccc3)CC2)cc1	7	79*	5	32*	6
O=C(Nc1ccc(F)cc1)c1nccnc1-c1nc2ccccc2s1	-179	3	-5	-102	-29
Cn1c(SCc2ccccc2)nnc1-c1csc(-c2ccccc2)n1	22	41*	19	53*	38*
COc1cccc(C2c3[nH]c4ccccc4c3C[C@@H]3C(=O)N(CCCN4CCOCC4)CC(=O)N23)c1 (some centres not stated)	-27	-12	-7	37*	-17
COc1ccc(NC(=O)COC(=O)C2CCCN2S(=O)(=O)c2ccc(Cl)cc2)c(OC)c1 (configuration not stated)	5	-3	4	0	3
O=C1CC(c2ccc(Cl)cc2)c2c(nc(-c3ccccc3)[nH]c2=O)N1 (configuration not stated)	61*	-7	12	-2	6
CCc1ccc(NC(=O)Cc2nnc3cc(-c4nc(C)no4)ccn23)cc1	84*	30*	56*	22	55*
CCc1ccc(C(=O)NCc2ccc(N3CCOCC3)nc2)cc1	-16	19	0	19	27
COc1ccccc1-c1nnc2sc(COc3ccc(F)cc3)nn12	-3	/	1	/	0
COc1ccc([C@H]2[C@H](C(=O)c3cccs3)N3c4ccccc4C=CC3C23C(=O)c2ccccc2C3=O)c(OC)c1 (some centres not stated)	-237	-232	-3	i	-159
COc1ccc2nc3c(cc2c1)CN(CC1CC1)C(=O)CO3	1	14	0	40*	5
COc1ccc(CN2C(=O)CCSc3ccc(Cl)cc32)cc1	4	16	5	7	10
O=C(Nc1ccccc1Oc1ccccc1)C(c1ccccc1)c1ccccc1	23	22	14	37*	23
CCCC1Cc2c(sc3nc(SCc4ccc(Cl)cc4)nc(N)c23)CO1 (configuration not stated)	-2	/	3	/	0
Cn1cc(-c2cnc(N3CCCC3)nc2)cc1C(=O)NCCc1ccccn1	-97	-89	-6	-358	-119
SMILES	USP8 inh	USP28 block	USP10 block	USP30 block	USP17 block
CCn1c(CCNC(=O)c2ccccc2)nc2ccccc21	-4	/	-2	/	4
COc1ccccc1N1CCN(C(=O)Cc2ccccc2[N+](=O)[O-])CC1	-5	1	-2	3	-14
O=C(Nc1sc2c(c1-c1nc3ccccc3[nH]1)CCCC2)c1ccccc1[N+](=O)[O-]	32*	-4	8	-16	1
Cc1cccc(NC(=O)c2nc(N3CCSCC3)c3cnn(C)c3n2)c1	4	11	3	19	64*
CC(C)N1C[C@@H]2C[C@H]1C(=O)N1CCN(C(=O)C3CCOCC3)[C@@H](C1)C(=O)NC[C@H]1O[C@@H](CC(=O)N2)[C@H](O)[C@@H]1O	0	-58	-8	-365	-84
Cn1cc(CCNC(=O)N2CCCCCC2c2ccncc2)cn1 (configuration not stated)	5	-11	-3	-9	/
